For experiment [1], the target named is Peptidyl-prolyl cis-trans isomerase NIMA-interacting 1 (Homo sapiens) (UniProt Q13526). As to the kind of experiment: qHTS Validation Assay to Find Inhibitors of Pin1 (AID 504536; active = well fitted inhibition curve with a large enough effect in the polarisation, with a control signal flat, not every such curve was filed as active; the % refers to the polarisation;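 note: 0% = full Pin1 enzyme wells and -100% = no-enzyme wells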). Summed up: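 Fluorescence polarization competition: compounds (titration) displace HiFluor-488-labeled Pin1-1b peptide from Pin1 (0.3 uM final) in pH 7.5 HEPES buffer with DTT, 10 min at room temperature; %Activity normalized to no-enzyme wells, curves fitted.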
For orientation: In qHTS, concentration-response curves come from the screen itself.

Experiment [2] deals with Phosphoglycerate kinase, glycosomal (Trypanosoma brucei brucei) (UniProt P07378). In words: qHTS Validation Assay to Find Inhibitors of Phosphoglycerate Kinase (AID 504547).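 Note: control wells lack PGK and mark full inhibition.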 In a few lines:
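PGK activity was coupled to GAPDH (100nM final), which generates the unstable substrate 1,3-bisphosphoglycerate in-well. Reactions ran 60 minutes at room temperature in 100mM TEA pH 7.6, 5mM MgCl2, 0.01% Tween-20, then Kinase-Glo Plus luminescence was read.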

Experiment [3] concerns the target phosphoglycerate mutase (Leishmania major) (UniProt Q4Q090). As to the kind of experiment: qHTS Validation Assay to Find Inhibitors of Phosphoglycerate Mutase (AID 504548). Note: potency is the fitted concentration of half-maximal effect. The following applies: Potency: inhibition qHTS. Summed up:
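Lm PGAM 1.25nM final; 100 mM TEA pH 7.6, 5 mM MgCl2, 0.01% Tween-20; 45 min RT; Kinase-GloPlus, 10 min; end-point luminescence. Enzyme-free wells as negative controls.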

Experiment [4] can be described thus: Inducers of the Endoplasmic Reticulum Stress Response (ERSR) in human glioma: Validation (AID 504836). Note: 0% is about no effect. In a few lines: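 Stably transfected U87-MG glioma cells carrying a GRP78-based luciferase sensor; 16 h compound incubation. Luminescence end-point read 10 min after Bright-Glo addition at room temperature.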
Experiment [5] addresses Ubiquitin carboxyl-terminal hydrolase 1 (Homo sapiens) (UniProt O94782). In words: Inhibitors of USP1/UAF1: Pilot qHTS (AID 504865). Note: nearly all actives have a fitted effect of over 35% in size. Note: potency is the fitted concentration of half-maximal effect. In a few lines: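 Kinetic fluorescence assay: 1nM USP1/UAF1, 15 min compound preincubation, then 150nM Ub-Rho; 480/540 nm.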
A short description of experiment [6]: qHTS for Inhibitors of ATXN expression: Validation of Cytotoxic Assay (AID 588349).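 Note: cells exposed to compound for 72 hr.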 Note: potency is the fitted concentration of half-maximal effect. In a few lines:
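HEK293, compound dose series, 72 hr / 37 degrees C; viability via CellTiter Glo (intracellular ATP).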

Experiment [7] can be described thus: qHTS for Inhibitors of ATXN expression: Validation (AID 588378). Note: nearly all actives have a fitted effect of over 75% in size. Note: potency is the fitted concentration of half-maximal effect. In a few lines:
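Validation of ATXN2 expression inhibitors uses a cell-based luciferase fusion reporter in HEK293 cells, with 24 h compound exposure and paired viability (fluorescence) and reporter (luminescence) end-point reads.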

The target in experiment [8] is Galactokinase (Homo sapiens) (UniProt P51570). As to the kind of experiment: qHTS Validation Assay for Inhibitors of Human Galactokinase (GALK) (AID 493189). Note: 0% is about no effect. In a few lines: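 Compounds were pin-transferred into ATP buffer, then GALK-galactose mix was added (final 5 nM enzyme, 100 uM galactose, 35 uM ATP). After 1 h at room temperature, remaining ATP was measured luminescently.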

The nature of experiment [9]: Validation screen for small molecules that induce DNA re-replication in SW480 colon adenocarcinoma cells (AID 504364). Note: potency is the fitted concentration of half-maximal effect. In a few lines:
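Cells are treated 48 hr with test compound, stained 40 min with Hoechst at 37 C, and scanned for nuclear fluorescence; compounds inducing re-replication increase nuclei with elevated intensity.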

For experiment [10], the target named is DNA dC->dU-editing enzyme APOBEC-3G (Homo sapiens) (UniProt Q9HC16). In words: qHTS for inhibitors of Vif-A3G interactions: Validation (AID 588379). Note: 0% is about no effect. Summed up:
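HeLa cells stably expressing Vif and A3G-eYFP, 700 cells/well, incubated overnight at 37 deg C, then exposed to compound overnight at 37 deg C. Inhibition of Vif-mediated degradation read as increased yellow fluorescence (Ex 488/Em 500-530) by laser-scanning cytometry.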

Experiment [11] concerns the target Androgen receptor (Homo sapiens) (UniProt P10275). As to the kind of experiment: qHTS assay for small molecule agonists of androgen receptor signaling (AID 588515; active = well fitted curve in the direction sought with a large enough effect in the signal ratio, with a control signal flat; the % refers to the signal ratio; note: % is set by controls: 0 for no effect and ±100 for the full control effect). The following applies: AR-UAS-bla HEK293, beta-lactamase ratio, agonist 16 h; hits give high values. Summed up:
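EC50 and efficacy came from Hill fits of titrations (up to 92 uM) normalized to 30 nM R1881 as 100% and DMSO as 0%. Compound exposure was 16 h at 37 C on AR-UAS-bla HEK293 cells, with a 405/460/530 nm CCF4 fluorescence read.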

The target is the same in experiment [12]. In words: qHTS assay for small molecule antagonists of androgen receptor signaling (AID 588516; active = well fitted curve in the direction sought with a large enough effect in the signal ratio, with a control signal flat, not every such curve was filed as active; the % refers to the signal ratio; note: % is set by controls: 0 for no effect and ±100 for the full control effect). Summed up: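 Antagonist-mode qHTS: inhibition of R1881 (10 nM)-driven beta-lactamase expression in GripTite HEK 293 cells is measured after 16 h; values are Hill-derived IC50s normalized between R1881 and DMSO wells.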
In experiment [13] the target is Peroxisome proliferator-activated receptor delta (Homo sapiens) (UniProt Q03181). As to the kind of experiment: qHTS assay for small molecule agonists of peroxisome proliferator-activated receptor delta signaling (AID 588534; calls by dose curve;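 note: 0% = DMSO basal wells and 100% = positive control agonist at 10 µM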). In a few lines:
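Reporter cells were plated and held 5 hrs at 37 C before compounds were added. After 18 hrs at 37 C, CCF4 dye was loaded for 2 hrs at RT and fluorescence measured.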

“And” between values parts separate entries of the source, which are not always exact repeats. Equal values may be shown once. Unmarked numbers belong to inactive results. Results filed as inconclusive are left out. The source made the active and inactive calls. Unless noted, calls come from the whole dose curve; as a rule, active = well fitted curve in the direction sought with a large enough effect; inconclusive = small, poorly fitted or top-dose-only effect, or another doubt; inactive = no such curve, though single readings can be large; an effect the other way counts as inactive or inconclusive.

Among the data in PubChem BioAssay (NCATS) are Potency, outcome and activation values, retold here.

Sequence of Peptidyl-prolyl cis-trans isomerase NIMA-interacting 1 (Homo sapiens) (Q13526 whole entry, looked up): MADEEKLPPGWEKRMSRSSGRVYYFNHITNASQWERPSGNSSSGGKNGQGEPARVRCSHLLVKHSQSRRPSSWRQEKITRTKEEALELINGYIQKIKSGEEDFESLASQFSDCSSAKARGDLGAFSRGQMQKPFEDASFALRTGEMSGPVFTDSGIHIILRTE
Sequence of Galactokinase (Homo sapiens) (P51570 whole entry, looked up): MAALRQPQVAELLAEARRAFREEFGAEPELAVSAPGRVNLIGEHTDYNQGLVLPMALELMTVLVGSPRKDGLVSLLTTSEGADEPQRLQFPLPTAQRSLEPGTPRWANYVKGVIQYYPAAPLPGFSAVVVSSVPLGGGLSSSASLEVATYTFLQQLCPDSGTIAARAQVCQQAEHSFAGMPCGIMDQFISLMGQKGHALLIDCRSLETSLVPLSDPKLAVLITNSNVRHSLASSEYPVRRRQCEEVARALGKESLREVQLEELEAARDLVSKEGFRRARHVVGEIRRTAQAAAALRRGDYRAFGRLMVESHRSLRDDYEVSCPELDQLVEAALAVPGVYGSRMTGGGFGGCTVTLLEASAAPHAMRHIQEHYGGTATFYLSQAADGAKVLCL
Sequence of Phosphoglycerate kinase, glycosomal (Trypanosoma brucei brucei) (P07378 whole entry, looked up): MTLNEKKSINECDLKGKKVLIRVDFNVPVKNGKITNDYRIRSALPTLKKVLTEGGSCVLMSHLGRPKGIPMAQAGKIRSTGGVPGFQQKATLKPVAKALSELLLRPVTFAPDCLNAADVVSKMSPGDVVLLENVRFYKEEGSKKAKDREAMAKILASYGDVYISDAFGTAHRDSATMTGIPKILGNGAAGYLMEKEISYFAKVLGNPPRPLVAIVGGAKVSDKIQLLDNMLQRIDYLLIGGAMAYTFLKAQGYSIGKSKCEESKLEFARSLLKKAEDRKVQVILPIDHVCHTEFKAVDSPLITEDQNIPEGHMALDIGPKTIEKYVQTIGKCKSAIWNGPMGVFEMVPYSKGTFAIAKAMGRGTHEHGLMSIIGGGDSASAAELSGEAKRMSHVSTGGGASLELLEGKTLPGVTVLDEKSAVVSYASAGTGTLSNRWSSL
Sequence of Ubiquitin carboxyl-terminal hydrolase 1 (Homo sapiens) (O94782 whole entry, looked up): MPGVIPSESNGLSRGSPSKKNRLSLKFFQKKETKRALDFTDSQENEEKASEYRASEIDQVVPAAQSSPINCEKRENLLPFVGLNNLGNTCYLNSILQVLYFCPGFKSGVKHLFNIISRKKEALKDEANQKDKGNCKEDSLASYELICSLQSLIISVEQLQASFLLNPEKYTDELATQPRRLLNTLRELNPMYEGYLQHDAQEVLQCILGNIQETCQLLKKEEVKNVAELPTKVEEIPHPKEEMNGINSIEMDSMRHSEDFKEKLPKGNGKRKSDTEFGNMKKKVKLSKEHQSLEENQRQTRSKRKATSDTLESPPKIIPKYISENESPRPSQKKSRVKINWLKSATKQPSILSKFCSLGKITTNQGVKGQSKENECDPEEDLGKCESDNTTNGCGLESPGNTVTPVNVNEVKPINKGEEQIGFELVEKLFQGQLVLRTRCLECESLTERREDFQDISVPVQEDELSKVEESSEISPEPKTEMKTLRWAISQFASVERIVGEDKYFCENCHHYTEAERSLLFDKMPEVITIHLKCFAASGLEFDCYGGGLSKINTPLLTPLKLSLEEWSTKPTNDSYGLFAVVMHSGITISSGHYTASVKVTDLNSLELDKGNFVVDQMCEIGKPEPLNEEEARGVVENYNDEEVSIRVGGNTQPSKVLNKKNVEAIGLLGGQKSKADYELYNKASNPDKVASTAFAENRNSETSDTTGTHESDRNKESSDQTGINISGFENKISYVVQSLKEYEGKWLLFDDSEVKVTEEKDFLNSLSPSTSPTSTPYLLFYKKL
Sequence of phosphoglycerate mutase (Leishmania major) (Q4Q090 1-553): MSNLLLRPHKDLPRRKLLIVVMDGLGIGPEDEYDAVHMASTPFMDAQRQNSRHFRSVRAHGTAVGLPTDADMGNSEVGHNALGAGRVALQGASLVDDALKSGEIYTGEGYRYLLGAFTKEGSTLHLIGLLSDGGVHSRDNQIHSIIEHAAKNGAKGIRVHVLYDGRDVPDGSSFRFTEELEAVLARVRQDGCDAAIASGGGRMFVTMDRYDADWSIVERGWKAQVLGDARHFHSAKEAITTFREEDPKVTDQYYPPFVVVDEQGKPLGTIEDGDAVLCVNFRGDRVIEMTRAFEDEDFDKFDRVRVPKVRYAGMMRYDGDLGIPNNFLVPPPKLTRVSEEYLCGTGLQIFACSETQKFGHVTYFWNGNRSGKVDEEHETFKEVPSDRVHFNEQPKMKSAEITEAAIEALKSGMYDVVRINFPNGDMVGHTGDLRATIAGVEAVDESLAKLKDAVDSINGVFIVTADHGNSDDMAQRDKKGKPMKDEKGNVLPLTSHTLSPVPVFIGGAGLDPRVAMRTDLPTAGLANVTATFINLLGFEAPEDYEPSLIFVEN
Sequence of DNA dC->dU-editing enzyme APOBEC-3G (Homo sapiens) (Q9HC16 whole entry, looked up): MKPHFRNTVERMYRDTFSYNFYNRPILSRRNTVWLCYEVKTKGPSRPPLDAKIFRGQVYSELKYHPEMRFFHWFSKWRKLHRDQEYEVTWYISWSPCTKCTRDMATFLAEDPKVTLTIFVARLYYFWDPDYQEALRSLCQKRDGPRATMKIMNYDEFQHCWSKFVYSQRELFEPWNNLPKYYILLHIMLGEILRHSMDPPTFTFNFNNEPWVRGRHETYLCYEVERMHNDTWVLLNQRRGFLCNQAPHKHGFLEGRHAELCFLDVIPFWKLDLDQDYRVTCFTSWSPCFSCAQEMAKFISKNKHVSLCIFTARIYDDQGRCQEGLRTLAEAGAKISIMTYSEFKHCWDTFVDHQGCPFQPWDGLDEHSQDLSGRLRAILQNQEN
Sequence of Androgen receptor (Homo sapiens) (P10275 whole entry, looked up): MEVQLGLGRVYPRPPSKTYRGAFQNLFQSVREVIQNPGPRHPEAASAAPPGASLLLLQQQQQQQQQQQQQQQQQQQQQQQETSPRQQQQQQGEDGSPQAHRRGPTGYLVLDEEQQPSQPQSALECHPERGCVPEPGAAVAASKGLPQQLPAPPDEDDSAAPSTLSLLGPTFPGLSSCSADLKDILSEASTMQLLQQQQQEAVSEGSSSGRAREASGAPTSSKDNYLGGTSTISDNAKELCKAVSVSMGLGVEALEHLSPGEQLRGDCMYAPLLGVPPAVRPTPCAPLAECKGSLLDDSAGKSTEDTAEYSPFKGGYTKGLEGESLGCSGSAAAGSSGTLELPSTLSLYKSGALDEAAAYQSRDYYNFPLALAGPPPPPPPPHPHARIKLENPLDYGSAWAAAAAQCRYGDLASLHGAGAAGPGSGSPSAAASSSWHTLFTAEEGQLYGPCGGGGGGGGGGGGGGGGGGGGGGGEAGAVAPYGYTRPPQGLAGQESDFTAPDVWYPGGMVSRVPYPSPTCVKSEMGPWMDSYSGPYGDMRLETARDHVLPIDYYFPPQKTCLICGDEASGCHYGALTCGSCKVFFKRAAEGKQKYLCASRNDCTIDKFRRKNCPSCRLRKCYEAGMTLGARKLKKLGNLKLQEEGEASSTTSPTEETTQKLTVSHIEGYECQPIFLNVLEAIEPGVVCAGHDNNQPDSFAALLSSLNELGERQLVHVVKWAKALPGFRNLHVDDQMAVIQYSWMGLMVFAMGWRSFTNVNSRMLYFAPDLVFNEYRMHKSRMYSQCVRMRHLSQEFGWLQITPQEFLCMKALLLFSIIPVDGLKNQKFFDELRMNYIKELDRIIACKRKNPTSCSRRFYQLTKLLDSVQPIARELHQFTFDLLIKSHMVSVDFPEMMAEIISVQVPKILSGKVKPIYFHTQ
Sequence of Peroxisome proliferator-activated receptor delta (Homo sapiens) (Q03181 whole entry, looked up): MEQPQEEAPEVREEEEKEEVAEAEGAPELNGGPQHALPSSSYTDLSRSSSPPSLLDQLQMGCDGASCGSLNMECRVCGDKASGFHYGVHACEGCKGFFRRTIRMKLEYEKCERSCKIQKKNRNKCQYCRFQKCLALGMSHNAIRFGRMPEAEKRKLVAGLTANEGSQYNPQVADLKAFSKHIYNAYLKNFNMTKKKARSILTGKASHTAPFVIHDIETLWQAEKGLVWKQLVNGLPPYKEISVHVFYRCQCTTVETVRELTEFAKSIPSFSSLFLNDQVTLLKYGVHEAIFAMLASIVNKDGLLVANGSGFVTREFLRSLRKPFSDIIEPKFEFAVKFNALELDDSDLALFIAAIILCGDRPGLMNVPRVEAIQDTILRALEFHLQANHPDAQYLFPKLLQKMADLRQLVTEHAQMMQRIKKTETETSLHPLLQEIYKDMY

For `CCNC(=O)[C@H]1O[C@@H](n2cnc3c(N)ncnc32)[C@H](O)[C@@H]1O`, the Potency result in [1], in [2], in [3], in [5], in experiment [6] and in experiment [7] was “inactive” each time. The compound was called inactive in [4].
For the compound `CN1C2CCC1CC(OC(c1ccccc1)c1ccc(Cl)cc1)C2` (stereo unspecified), the outcome in experiment [8] was inactive. For the same compound, the Potency entry in [9] and in experiment [5] was “inactive” throughout.
Turning to `COC(=O)N1CCN(C(=O)Cc2ccc(Cl)c(Cl)c2)C(CN2CCCC2)C1` (stereo unspecified), in experiment [8], the compound was called inactive. The Potency entry in [9], in experiment [1], in [3] and in experiment [5] was “inactive” each time.
As to `Nc1ccc(CCN2CCN(c3cccc(C(F)(F)F)c3)CC2)cc1`, the compound was classed as inactive in experiment [8]. The Potency entry in experiment [9], in [1], in experiment [3], in [5] and in [6] was “inactive” in each case.
For the compound `CC1OC1P(=O)(O)O` (stereo unspecified), the call in [8] and in experiment [4] was inactive. Also, the Potency result in experiment [9] and in [5] was “inactive” each time.
`NC(N)=NOCC[C@H](N)C(=O)O`: the compound was classed as inactive in experiment [8], in experiment [4] and in experiment [10]. Moreover, the Potency result in experiment [9], in experiment [1], in [3], in experiment [5] and in experiment [7] was “inactive” each time.
In the case of `CC(C)(C)c1cc(C=C(C#N)C#N)cc(C(C)(C)C)c1O`, the compound was called inactive in experiment [8] and in [4]. Also, the Potency entry in experiment [1] and in [3] was “inactive” in each case. In addition, the Potency in experiment [7] was 0.631 µM (active).
Consider `CC(N)Cc1c[nH]c2ccc(OCc3cccs3)cc12` (stereo unspecified), for which the call in experiment [8] and in experiment [4] was inactive. The Potency result in experiment [9], in experiment [3] and in experiment [5] was “inactive” each time. Further, the Potency in [7] was 28.2 µM (active).
For the compound `CC(=O)c1c(O)c(C)c(O)c(Cc2c(O)c3c(c(C(=O)/C=C/c4ccccc4)c2O)OC(C)(C)C=C3)c1O`, the call in experiment [8], in experiment [4] and in experiment [10] was inactive. Besides, the Potency result in experiment [2] and in experiment [3] was “inactive” in each case. Besides, the Potency in experiment [5] is 79.4 µM (active) and 56.2 µM (active).
Take `CN1CC[C@@]2(C)c3cc(O)ccc3N(C)C12` (stereo partly specified): in [8], the compound was called inactive. Besides, the Potency result in experiment [9] and in experiment [3] was “inactive” each time. Moreover, the Potency in experiment [6] is 28.2 µM (active).
As for `C[N+]1(C)CCC(OC(=O)C(c2ccccc2)c2ccccc2)CC1`, the compound was classed as inactive in experiment [8] and in experiment [4]. Moreover, the Potency entry in experiment [9] is “inactive”.
On to `O=c1c2ccccc2[se]n1-c1ccccc1`, for which the compound was classed as inactive in experiment [8] and in experiment [4]. The Potency result in [1], in [2], in experiment [5] and in experiment [7] was “inactive” in each case. Also, in experiment [3], the Potency is 7.57 µM (active).
Consider `C[C@]12Cc3cn4c(nc3C=C1CCC1C2CC[C@@]2(C)[C@H]1CC[C@@]2(O)C#N)nc1ccccc14` (stereo partly specified), for which, in experiment [8], the result was inactive. For the same compound, in experiment [9], the Potency was 23.1 µM (active). Also, the Potency result in [1], in experiment [3], in experiment [5], in experiment [6] and in experiment [7] was “inactive” each time.
`CNC(=O)OCC[N+](C)(C)C`: the compound was classed as inactive in experiment [8]. Further, the Potency entry in [9] and in experiment [5] was “inactive” in each case.
For the compound `CCCN(CCC)C1CCc2cccc(O)c2C1` (stereo unspecified), the result in [8] and in experiment [4] was inactive. Besides, the Potency entry in experiment [9], in experiment [2], in [3], in experiment [5], in [6] and in experiment [7] was “inactive” each time.
For the compound `NC(=O)COc1c(F)cc(SCCNS(=O)(=O)c2ccccc2)cc1F`, the compound was classed as inactive in [8] and in [4]. Further, the Potency entry in experiment [9], in [1], in experiment [3], in [5] and in experiment [7] was “inactive” throughout.
For `CCN(CC)c1ncnc2c1ncn2[C@@H]1O[C@H](COP(=O)(O)OP(=O)(O)C(Br)(Br)P(=O)(O)O)[C@@H](O)[C@H]1O`, the result in experiment [8] and in experiment [4] was inactive. The Potency entry in experiment [9] is “inactive”.
As for `COc1ccc2c(c1OC)C(=O)OC2C1c2cc3c(cc2CCN1C)OCO3` (stereo unspecified), the outcome in experiment [8], in experiment [10], in experiment [12] and in experiment [13] was inactive. Besides, the activation in experiment [11] was -2.23%.
For `O=P(O)(O)C(Cl)(Cl)P(=O)(O)O`, the result in experiment [8] and in experiment [4] was inactive. For the same compound, the Potency entry in [9] and in experiment [5] was “inactive” in each case.
